RAM network inh – inhibitors of the yeast RAM network, primary screen, dse1pr::URA3 reporter, 5-FOA selection; S. cerevisiae dse1pr::URA3 reporter, 5-FOA growth OD615, 2 d; analog-sensitive cbk1-as2 kinase mutant strain; inhibition, % at 50 µM; hit rate 1.8% among 190,000;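 active = inhibition above a set limit, 3 SD over mean compound inhibition, cut at about 8.4% in these data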;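 also: 0% = DMSO-only wells with no growth and 100% = 10 µM 1-NA-PP1 full growth; inhibition rescues growth on 5-FOA so higher OD means more RAM inhibition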
PG9 binder – binders of HIV-1 gp120 antibody PG9, primary screen, biochemical, TR-FRET. hit rate 0.43% among 360,000. AID 624416, 2012. inhibition, % at 6.7 µM. TR-FRET gp120-PG9 antibody binding. HIV-1 gp120 / PG9 antibody interaction; in the data active = inhibition above about 8.5%
PGE2 EP2 inh – human EP2 receptor antagonists, primary screen, TR-FRET cAMP, C6 glioma cells; AID 1422, 2008; inhibition, % at 25 µM; C6 glioma cells expressing human EP2; cells stimulated with saturating PGE2; hit rate 0.52% among 260,000; Prostaglandin E2 receptor EP2 subtype (Homo sapiens), P43116;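 active = percent inhibition above 40 after rounding to a whole number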;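 also: rat C6 glioma host cells with rolipram phosphodiesterase inhibitor present; the protocol text gives 20 µM as final concentration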
Target sequence (P43116 whole entry, looked up): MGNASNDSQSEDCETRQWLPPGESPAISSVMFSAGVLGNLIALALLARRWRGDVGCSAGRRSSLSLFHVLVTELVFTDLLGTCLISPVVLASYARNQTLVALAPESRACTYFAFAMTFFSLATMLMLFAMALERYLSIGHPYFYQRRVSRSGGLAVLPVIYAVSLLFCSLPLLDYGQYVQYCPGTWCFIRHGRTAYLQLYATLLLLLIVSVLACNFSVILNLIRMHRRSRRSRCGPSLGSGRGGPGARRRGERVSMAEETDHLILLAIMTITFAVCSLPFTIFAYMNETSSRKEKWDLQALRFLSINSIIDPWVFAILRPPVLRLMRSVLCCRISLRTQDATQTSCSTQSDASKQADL
SKN-1 block – suppressors of acrylamide-induced Pgst-4::GFP reporter in worms, primary screen, SKN-1 inhibitor project, whole organism, uHTS, GFP/RFP fluorescence ratio, strain VP596; AID 624304, 2012; hit rate 0.49% among 360,000; C. elegans VP596 Pgst-4::GFP/RFP ratio, 24 h; inhibition, % at 21.8 µM;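 active = interference check ratio from 0.5 to 1.5 plus GFP to RFP signal ratio inhibition reaching or exceeding a fixed threshold, cut at about 30% in these data, passing the limit was not always enough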
EP2 mod – EP2 receptor modulators, cAMP readout, primary screen, cell-based, HTRF cAMP, PGE2 stimulation; induction, % at 25 µM; EP2-expressing cells, cAMP HTRF FRET, PGE2 co-stimulation; hit rate 0.83% among 260,000;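 active = compounds whose cAMP rise, as percent of the full-agonist control response, exceeds 60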;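 also: rat C6 glioma line stably carrying human EP2 under a CMV promoter; the protocol text gives 20 µM as final concentration; 100% = response of wells given 1 µM PGE2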
Rev-erbA mod – modulators of Rev-erb alpha DNA binding, primary screen, biochemical, FITC-DNA, fluorescence polarization, uHTS. Nuclear receptor subfamily 1 group D member 1 (Homo sapiens), P20393. Rev-erbα–FITC-DNA binding, 90 min. activity, % at 10 µM. hit rate 0.79% among 370,000;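 active = activity above about 14%, limit read from the data; passing the limit was not always enough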;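 also: 0% = DMSO wells with 35 nM protein and 100% = DMSO wells with 750 nM protein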
An asterisk follows results filed as active; nt = no result given. Sampled rows, rich in hits. Any-hit rate of the full collection: about 2.9%.

SMILES	RAM network inh	PG9 binder	PGE2 EP2 inh	SKN-1 block	EP2 mod	Rev-erbA mod
Cc1ccc(SCc2nc(-c3ccccc3)no2)cc1	2	0	9	7	-16	1
CCOc1c(Br)cc(C(N)=O)cc1OCc1ccccc1	1	-1	14	7	62*	-5
O=C1ON=C(c2ccccc2)/C1=C/c1ccco1	-2	-1	96*	9	-54	1
COc1cc2[nH]c(=O)c(C(=O)NCc3ccccn3)c(O)c2cc1OC	nt	nt	6	nt	-2	nt
COc1ccc2c(c1)CC/C(=C/c1ccco1)C2=O	0	-2	20	60*	-5	-4
O=C(NCCc1nc(-c2ccncc2)n[nH]1)C1CC=CCC1 (configuration not stated)	nt	nt	2	nt	30	nt
Cc1ccccc1OCc1nc2c3c(ncn2n1)-c1ccccc1CC31CCCC1	11*	-1	7	6	2	3
Fc1ccc(-c2cn3cc(C(F)(F)F)cc(Cl)c3n2)cc1	1	-1	2	35*	-9	16
OC(CN1CCC2(CC1)CC(O)c1ccccc1O2)c1ccc2c(c1)CCCC2 (configuration not stated)	nt	nt	12	nt	-92	nt
Fc1ccc(C2CC(c3ccco3)=Nc3ccccc3S2)cc1 (configuration not stated)	4	0	4	2	62*	-4
O=C(Cc1c[nH]c2ccccc12)N1CCc2c(nc(N3CCCC3)[nH]c2=O)C1	nt	nt	nt	nt	-31	nt
Cc1cc(NC(=O)CSc2ncnc3c2cnn3-c2ccccc2)no1	3	1	5	-13	-24	3
COC(=O)c1ccc(C(=O)OC)c(NC(=O)CSc2nc(-c3ccco3)cc(C(F)(F)F)n2)c1	nt	1	nt	0	nt	4
COC(=O)c1ccc(=O)n(Cc2ccco2)c1	0	1	nt	38*	27	1
O=C(Oc1ccc2c(-c3ccccc3)cc(=O)oc2c1)C1CCCCC1	9.3*	0	11	1	9	-2
COc1c(Cl)cc(Cl)cc1C(=O)Nc1nc2ccc(NC(C)=O)cc2s1	nt	nt	8	nt	-19	nt
CN(CCOc1ccccc1)C(=O)CCc1nc2sc3c(c2c(=O)[nH]1)CCCC3	nt	0	nt	7	nt	6
Cc1ccc(CN(CCCN(C)C)Cc2nc(C)n3ccccc23)o1	nt	nt	6	nt	-21	nt
CCN(c1ccccc1)S(=O)(=O)c1ccc(OCc2c(C)noc2C)cc1	10*	1	13	-13	-4	2
Cc1cc2ccccn2c1C(=O)c1ccncc1	1	0	18	10	11	5
COc1cc(C(=O)Nc2ccc(NC(=O)c3cccs3)nc2)cc(OC)c1OC	nt	nt	10	nt	6	nt
CCC(=O)N1CCN(c2nc3ccc(Br)cc3s2)CC1	nt	-3	nt	43*	nt	1
Cc1sc(NC(=O)c2ccc(F)cc2)c(CN2CCCCCC2)c1C	0	1	9	16	59	5
O=C(c1ccco1)N(CCC(c1ccccc1)c1ccco1)Cc1ccco1 (configuration not stated)	8.8*	-2	11	6	25	-8
O=C(/C=C/c1ccc(Br)cc1)Nc1ccc(S(=O)(=O)Nc2ncccn2)cc1	9.8*	-1	7	-15	20	nt
SMILES	RAM network inh	PG9 binder	PGE2 EP2 inh	SKN-1 block	EP2 mod	Rev-erbA mod
Cc1ccc(NC(=O)c2ccccc2NS(=O)(=O)c2ccc(F)cc2)cc1S(=O)(=O)N1CCCCC1	8.9*	-1	6	-3	-6	1
CCc1ccc(NC(=O)C(NS(=O)(=O)c2cccc3nsnc23)c2ccccc2)cc1 (configuration not stated)	9.1*	0	7	4	19	1
CC(=NNC(=S)Nc1cccc(Cl)c1)c1ccccn1	nt	0	nt	39*	nt	2
Cc1ccc(CNc2nc3ccccc3n2C)o1	nt	-3	nt	-7	nt	-1
CCn1c(=N)c(C(=O)NCCCOC)cc2c(=O)n3cc(C)ccc3nc21	nt	nt	8	nt	-14	nt
O=C(C1=C[C@H](c2ccc3c(c2)OCO3)C[C@H](OCc2ccc(CO)cc2)O1)N1CCCCCCC1	5	-1	nt	-1	4	4
CCOc1ccc(/C=C/C(=O)Nc2cccc(C(C)=O)c2)cc1	9.7*	0	9	10	-30	-2
COc1cc(NC(=O)CSc2nc(-c3ccccc3)cc(C(F)(F)F)n2)cc(OC)c1OC	nt	nt	12	nt	-46	nt
CCC(c1nnnn1C1CCCCC1)N(Cc1cc2cccc(C)c2[nH]c1=O)C1CCCCC1 (configuration not stated)	nt	nt	7	nt	17	nt
N#Cc1cccc(Oc2ccc(-c3cnc4ccccc4n3)cc2)c1C#N	3	0	7	2	-9	5
COc1cc(CNC(C)(C)CO)cc(Br)c1OCc1ccc(Cl)cc1	0	-1	9	55*	-53	4
CCCCCOC(=O)c1ccc(NC(=O)c2ccco2)cc1	5	-2	nt	71*	-8	-3
CCn1c(=O)cc(SCC(=O)Nc2ccc(OC)c(OC)c2)c2ccccc21	0	-3	8	15	11	-3
COC(=O)c1c(NC(=O)c2ccc(OC)c(OC)c2)sc(C(=O)Nc2cccc(Cl)c2)c1C	nt	nt	15	nt	8	nt
COc1cccc(NC(=O)CSc2nnc(-c3cccnc3)n2CCc2ccccc2)c1	nt	nt	7	nt	17	nt
Cc1ccn2c(NC3CCCCC3)c(-c3cccc(SC4CCCCC4)c3)nc2c1	nt	1	nt	34	nt	3
COc1ccc(C(=O)CSc2nnc(CCc3ccccc3)n2-c2ccccc2)cc1	4	1	6	17	40	4
O=C1c2ccccc2NC(c2ccc(Cl)cc2Cl)N1Cc1ccccc1 (configuration not stated)	1	0	9	-5	61*	0
N#CCCN1CCN(C(=S)c2ccc(-c3ccc(Br)cc3)o2)CC1	nt	nt	12	nt	-122	nt
O=C(NC1CCCC1)C1CCCN(S(=O)(=O)c2cccc3cccnc23)C1 (configuration not stated)	8.7*	-1	1	-20	2	2
NC(=O)c1nc(-c2ccc(O)cc2)nc2c1[nH]c(=O)n2Cc1ccccc1	nt	nt	nt	nt	-36	nt
C#Cc1cccc(-n2nnc(C(=O)OC)c2-c2ccccc2)c1	nt	0	nt	38*	nt	7
COc1ccc2cc1Oc1ccc(cc1)C[C@H]1c3c(cc(OC)c4c3Oc3cc5c(cc3O4)CCN[C@H]5C2)CCN1C	nt	nt	47*	nt	-1	nt
